# Sampled rows, rich in hits. Any-hit rate of the full collection: about 5.8%.
# TRPV1 PAM – human TRPV1 potentiation; Q8NER1; TRPV1-expressing cells, Fluo-8 calcium influx, capsaicin EC20 potentiation; potentiation, % at 8.33 µM; actives 0.02% (n = 320,000); AID 540277; in the data active means potentiation above about 80%; inconclusive means between about 30% and that limit; further: 0% is about no effect
# Target sequence (Q8NER1 whole entry, looked up): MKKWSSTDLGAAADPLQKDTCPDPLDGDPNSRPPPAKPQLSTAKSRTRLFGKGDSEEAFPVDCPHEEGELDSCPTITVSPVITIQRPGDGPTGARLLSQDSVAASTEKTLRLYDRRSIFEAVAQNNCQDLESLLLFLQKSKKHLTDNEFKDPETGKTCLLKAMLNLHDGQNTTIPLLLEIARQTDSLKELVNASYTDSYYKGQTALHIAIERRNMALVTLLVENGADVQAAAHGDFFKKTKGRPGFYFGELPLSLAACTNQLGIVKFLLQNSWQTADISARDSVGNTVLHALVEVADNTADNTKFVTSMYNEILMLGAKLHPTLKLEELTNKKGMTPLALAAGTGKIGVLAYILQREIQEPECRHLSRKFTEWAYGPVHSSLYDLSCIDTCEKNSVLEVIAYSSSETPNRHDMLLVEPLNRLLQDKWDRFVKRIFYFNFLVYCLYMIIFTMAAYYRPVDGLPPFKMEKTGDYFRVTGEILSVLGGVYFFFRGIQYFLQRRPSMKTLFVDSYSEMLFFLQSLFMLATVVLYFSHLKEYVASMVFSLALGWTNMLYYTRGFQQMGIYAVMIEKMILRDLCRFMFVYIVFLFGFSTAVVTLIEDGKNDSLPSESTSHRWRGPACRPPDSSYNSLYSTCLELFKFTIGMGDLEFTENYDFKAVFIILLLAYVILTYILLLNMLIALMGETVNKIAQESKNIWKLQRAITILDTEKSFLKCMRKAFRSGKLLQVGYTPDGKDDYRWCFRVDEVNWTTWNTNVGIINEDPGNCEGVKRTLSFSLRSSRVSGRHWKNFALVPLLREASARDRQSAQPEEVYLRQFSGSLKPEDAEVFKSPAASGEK
#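 Fluo-8 calcium influx in TRPV1-expressing cells, kinetic read (ex 480/em 520 nm). Compound added and read 3 min for agonist activity, followed by capsaicin at EC20 final and 2 min further read for enhancement.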
# RORgamma inh – inhibitors of mouse ROR gamma transcriptional activity; P51450; Drosophila S2 Gal4-RORgamma UAS-luciferase reporter, 20 h; Potency, µM (series often up to 53.6 µM), inactives show at the top dose activity change, negative = inhibition, most hits filed as inhibitors; actives 5.4% (n = 310,000); AID 2551; further: potency means the concentration at half of the fitted maximal effect; on the % scale 0 is the no-effect control and ±100 the full control effect; nearly all actives have a fitted effect of over 60% in size
#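 In this cell-based reporter format, copper sulfate (700 uM final) drives Gal4–ROR gamma fusion expression from a metallothionein promoter in Drosophila Schneider cells; compounds preincubated 1 hr, reporter read after 20 hr at ambient temperature.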
# Gal4-VP16 FLuc – Gal4-VP16 reporter inhibition counter-screen | Drosophila S2 Gal4-VP16 UAS-luciferase, luminescence, 20 h | AID 2546 | actives 3.5% (n = 310,000) | Potency, µM (series often up to 53.6 µM), inactives show top-dose activity, negative = inhibition, actives largely listed as inhibitors;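 further: Gal4-VP16 expression switched on by copper sulfate through the metallothionein promoter; potency means the concentration at half of the fitted maximal effect; on the % scale 0 is the no-effect control and ±100 the full control effect; nearly all actives have a fitted effect of over 50% in size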
# uPA surface inh – blocks generation of uPA at the cell surface; cell surface uPA generation assay, qHTS; Potency, µM (highest dose often 38.3 µM), inactives show at the top dose activity change, negative = inhibition, usual class: inhibitors; actives 0.31% (n = 330,000); AID 540303; active means well fitted inhibition curve with a large enough effect; inconclusive means small, poorly fitted or top-dose-only effect; inactive means no such curve, though single readings can be large or run the other way; tested in mouse RAW 264.7 cells; further: potency means the concentration at half of the fitted maximal effect; on the % scale 0 is the no-effect control and ±100 the full control effect; nearly all actives have a fitted effect of over 55% in size
# TRPV1 ag – agonists of human vanilloid receptor 1 (TRPV1). actives 0.19% (n = 320,000). activation, % at 8.33 µM. TRPV1-expressing cells, Fluo-8 calcium influx, agonist mode. Q8NER1; in the data active means activation above about 80%; inconclusive means between about 30% and that limit; further: 0% is about no effect
#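 Fluo-8 calcium influx in TRPV1-expressing cells, kinetic read (ex 480/em 520 nm). Compound added and read 3 min for agonist activity, followed by capsaicin at EC20 final and 2 min further read for enhancement.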
# * marks the source's active call; other numbers are inactive results; ? = inconclusive; . = no result given; [ ] = remark or other dose. Unless noted, the call rests on the fitted dose curve; in most records, active means well fitted curve in the direction sought with a large enough effect; inconclusive means small, poorly fitted or top-dose-only effect, or another doubt; inactive means no such curve, though single readings can be large; an effect the other way counts as inactive or inconclusive.
SMILES,TRPV1 PAM,RORgamma inh,Gal4-VP16 FLuc,uPA surface inh,TRPV1 ag
CCCC/C=C/[C@H](c1ccccc1)[C@H](CO)Cc1cnc2ccccc2c1,.,3.5%,-8.5%,.,.
Cc1ccc(S(=O)(=O)Nc2cc(C)cn(Cc3ccccc3)c2=O)cc1,-2.4,?,14.1µM*,-6.3%,1.9
CSc1ncnc2c1ncn2C1OC(CO)C(O)C1O (configuration not stated),.,0.4%,-7.9%,.,.
O=C(N/N=C/c1ccccn1)c1ccccc1,?,16.5%,-12.4%,-6.3%,-1.4
[O-]/C(=C(\C(=S)Nc1cccc2ccccc12)[n+]1ccccc1)c1cccs1,-2.6,?,7.8%[10 µM],1.4%,-1.4
CCc1ccccc1NC(=S)N=Nc1c(O)n(C)c2ccc(S(=O)(=O)N3CCOCC3)cc12,-2.0,1.12µM*,4.47µM*,-9.1%,-0.9
Cc1cccnc1NC(=S)NC(=O)/C=C/c1ccco1,2.9,2.82µM*,7.94µM*,-3.1%,3.5
CN1CCC(N(C)C(=O)c2ccc(Cl)c(S(=O)(=O)N3CCc4ccccc43)c2)CC1,.,.,.,-28.3%,.
CC(C)(C)c1ccc(C(=O)NNC(=O)C2CCCCC2)cc1,-16.9,19.5%,-0.2%,16.7%,90.4*
COc1ccc(Cl)cc1NC(=O)CC1S/C(=N/N=C2CCCCCC2)NC1=O (configuration not stated),-7.2,3.55µM*,5.01µM*,-5.8%,11.9
O=C(Nc1ccccc1)Nc1cccc(NC(=O)Nc2ccccc2)c1F,1.1,-2.3%,1.8%,4.4%,1.5
O=C(N/N=C/c1sc(N2CCOCC2)nc1-c1ccccc1)c1cccc(S(=O)(=O)N2CCCC2)c1,-11.1,?,-13.5%,-3.1%,7.0
O=C(CCN1CCC2CCC(C2)C1)c1ccc(F)cc1 (configuration not stated),.,.,.,0.1%,.
CCc1nnc(NC(=O)CSc2ncc(-c3ccccc3)n2CC)s1,-11.5,11.2µM*,?,0.4%,4.1
CCN(c1ccccc1)S(=O)(=O)c1ccc(NN)nc1,-3.5,.,.,?,7.0
CCOC(=O)c1nnsc1Nc1ccc(C)c(C)c1,-18.6,0.708µM*,-18.5%[10 µM],16.5%,?
O=Nc1c(O)n(Cc2ccc(Cl)c(Cl)c2)c2ccccc12,14.7,?,?,5.4%,-3.0
CN(C)/C=N/C(=S)Nc1ccc(Cl)cc1,7.6,6.31µM*,-10.0%[10 µM],-5.3%,1.2
COC(=O)c1ccc(CNC(=O)COC(=O)/C=C/c2cc(OC)c(OC)c(OC)c2)cc1,.,.,.,-10.3%,.
Cc1cccc(/C=N/NC(=O)c2ccc(NC(=O)c3ccc(Cl)cc3)cc2)n1,-0.9,-13.1%,?,0.2%,?
CCCCC(=O)NNC(=S)NC(=O)CCC,-10.9,10µM*,?,-4.2%,-1.1
CCCCC(CC)C/C=C1\CC(C(=O)OCC)Oc2ccccc21 (stereo not drawn) (tested in a mixture with another compound),.,1.58µM*,29.0%,.,.
CCOc1ccc(N=Nc2ccc(N)cc2N)cc1,.,8.91µM*,10µM*,.,.
O=C(NC(=S)Nc1ccccc1O)c1ccc(Cl)cc1Cl,1.4,2.51µM*,7.08µM*,-6.2%,-0.7
C=C1CCN(C(Cc2ccccc2)C(=O)NCc2ccc(Cl)cc2)S(=O)(=O)c2ccccc21 (configuration not stated),.,11.3%,1.1%,.,.
O=C(N/N=C/c1cccc(O)c1)c1ccc(COc2cccc3cccnc23)cc1,11.1,45.0%,-4.2%,-7.1%,2.0
C=CCN(CC=C)S(=O)(=O)c1ccc(C(=O)Nc2nnc(COC)o2)cc1,1.9,2µM*,7.08µM*,?,-1.1
COc1cc(/C=C/c2cccc[n+]2C)ccc1OCC(=O)Nc1ccccc1C,3.8,-8.2%,-8.4%,-1.1%,-0.7
CN(c1ccccc1)S(=O)(=O)c1ccc(NC(=S)NC(=O)c2ccccc2)cc1,-3.6,17.8µM*,?,1.1%,?

# Screening results from PubChem.
